Experiments:
Experiment in all cases: PBM binding z-score (relative to random genomic background probes); higher = stronger binding; sequences stand for … in GC…GCGATTGACAGCGTAGAATGAAGG
[1] = tested on: PPARg:RXRa DBDmut IVT, anti-RXR (DBD mutation: RXRa K156A/R161A, NR concentration 270 nM, RXRa partner concentration 90 nM)
In short: (§1)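 Antibodies against each partner of ligand-free nuclear receptor dimers (one per run) detected binding on custom Agilent 4×180K protein-binding microarrays after 1 h incubation. The double-stranded probes had 34-nt variable regions carrying direct-repeat seeds, single-nucleotide variants, half-site ablations and random human genomic background sequences. Binding z-scores, from regression-normalized fluorescence, use the random background probes as reference.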

[2] = tested on: PPARg:RXRa IVT, anti-PPARg (NR concentration 270 nM, RXRa partner concentration 90 nM)
In short: as §1

[3] = tested on: PPARg DBDmut:RXRa IVT, anti-PPARg (DBD mutation: PPARg1 K132A/R137A, NR concentration 270 nM, RXRa partner concentration 90 nM)
In short: as §1

[4] = tested on: PPARg DBDmut IVT, anti-PPARg (DBD mutation: PPARg1 K132A/R137A, NR concentration 270 nM)
In short: as §1

[5] = tested on: PPARg homodimer (NR concentration 180 nM)
In short: as §1

[6] = tested on: PXR:RXRa (NR concentration 270 nM, RXRa partner concentration 90 nM)
In short: as §1

[7] = tested on: PXR homodimer (NR concentration 270 nM)
In short: as §1

[8] = tested on: RARa:RXR (NR concentration 270 nM, RXRa partner concentration 90 nM)
In short: as §1

[9] = tested on: RARa homodimer (NR concentration 270 nM)
In short: as §1

[10] = tested on: RARb:RXRa (NR concentration 270 nM, RXRa partner concentration 90 nM)
In short: as §1

Sequence	PBM binding z-score [1]	PBM binding z-score [2]	PBM binding z-score [3]	PBM binding z-score [4]	PBM binding z-score [5]	PBM binding z-score [6]	PBM binding z-score [7]	PBM binding z-score [8]	PBM binding z-score [9]	PBM binding z-score [10]
CCGACTGGGGCAAAGTTTACCATACTCAGTACGA	4.45	4.71	-0.8	-0.571	0.875	0.182	0.0528	0.465	-0.24	1.41
AATACAGGGTCTCTAGGCCAGAGTAGGTACGAAT	0.633	1.69	-0.23	-0.134	0.115	-0.522	-0.459	-0.47	-0.399	0.389
ATCTCTAGGTAAGACTCAGTTCAGTGATGAACGC	1.78	1.28	1.15	1.33	1.36	0.974	1.63	0.24	0.763	0.357
CATAGAGGGTCAGCTAGGCCAGAGTAGGGACGGC	1.42	2.21	0.395	0.25	1.26	1.2	-0.122	1.9	-0.0533	3.82
TGTCAAAGTCCAAAGGTAACGTAAGTATCCACAC	-0.118	1.79	0.417	1.16	0.272	0.511	-0.0654	0.938	0.285	1.93
CAAACTAGGTCAAGAGGTGAAAGTCCGCTTCCCG	8.11	8.63	5.95	5.05	5.72	2.72	0.369	4.83	1.4	4.54
CTTGAAAGGTCGGTTGAGGTGAGTATACGGATAA	0.154	0.996	-0.0609	0.067	0.811	3.33	0.421	2.5	-0.0411	2.97
CGAACTAGTTCATTGACAGGACAGTGAATAGTAA	0.941	0.504	0.647	0.333	0.0581	1.09	0.739	0.372	0.437	1.25
CAAACTAGGTCACGGTCAAAGTCGGTTTGTGCCA	8.53	9.26	4.37	3.83	2.22	2.72	-0.218	3.68	0.991	4.81
ATATGTATGTTAGCTGGGGTCATTCAGACTAGGC	2.2	2.3	1.51	1.76	1.82	5.63	2.99	5.55	0.578	2.6
TAGCCTAGGTCATTCAGGGGCCATTATAGAAAGC	1.86	3.06	0.753	0.98	2.02	3.3	0.128	3.79	0.894	3.98
CCTGCTAGGTCATGGTCAGCTGATCTACAGTATG	4.74	4.18	0.184	0.177	2.39	2.18	-0.463	2.89	-0.136	4.21
CCTAGCAGGCCAATCTGGGTCACTCACGGCTTGA	4.16	4.93	-0.714	-0.428	0.645	0.777	-0.161	1.18	-0.509	1.56
AGAACGAGGGCAATGTGTTGATAGCACGGGTGGC	3.49	2.88	0.318	-0.0765	0.0511	0.325	0.276	0.248	-0.364	2.05
CCTTACGGGTCACTCCAGGTTATTGCATCGGAGT	2.64	3.54	0.677	1.01	2.9	5.46	0.3	4.02	1.23	3.56
GCTAGCAGGCTATTTGGGTCACTCAATGACGGGC	3.1	3.87	-0.208	-0.897	0.28	0.435	-0.454	1.01	-0.508	1.27
AGAATGAGGTTATGATCAGGGAAACAGAATACAT	1.69	2.07	1.68	0.713	0.605	1.02	0.186	1.6	0.566	1.42
ACAGACAGGTGAGAGAAGGTAACTCAGCTGGACG	0.676	0.706	0.0985	-0.367	-0.0826	-0.372	-0.505	0.102	-0.00725	0.565
ATCCAAAGGTCGTGAGGTGAGTATACAGAAAGGC	0.752	2.92	1.39	0.827	1.97	3.64	0.629	4.91	1.46	4.4

Sequence	PBM binding z-score [1]	PBM binding z-score [2]	PBM binding z-score [3]	PBM binding z-score [4]	PBM binding z-score [5]	PBM binding z-score [6]	PBM binding z-score [7]	PBM binding z-score [8]	PBM binding z-score [9]	PBM binding z-score [10]
CCTAGTTGGTCAGGAGGTAACACACCGGATATGA	0.719	1.36	0.594	0.266	1.37	0.0397	0.446	0.422	1.49	0.781
GCAGACAGGTGAAACGCAGGTAACTAAGGGTGGC	0.562	0.741	-0.406	-0.735	-0.84	-0.388	-0.493	0.156	-0.657	0.531
CGAACTAGGTCATTGACAGGACAGTGACTAGTAA	8.03	8.27	2.04	1.38	0.886	1.81	0.0529	2.44	0.0227	3.58
TCTCGGAGGACACGGAGGTCAGAGCTTTCCAGAG	1.26	1.06	-0.769	-1.39	1	2.45	2.46	2.29	-0.596	3.25
CTACCAAGGTGATCAAGGTCGTTGATTACTATTC	1.11	1.31	0.364	-0.201	0.492	2.22	1.77	1.33	0.0994	1.32
ATCTCTAGGTATGACTCAGTTCAGTGAAGAACGC	0.262	0.638	0.456	1.61	0.371	0.877	1.49	0.389	0.624	0.243
TCTAGTTGGTCACGGAGGTCACATACGACGGGTA	2.69	4.21	1.22	1.14	2.46	4.38	1.7	4.13	1.16	3.84
TGAATTAGGTTAAAGATCAGGGAACGTGGCGTCG	6.08	5.63	0.86	1.43	1.58	0.403	0.276	1.12	1.04	1.19
ACTTACGGGTCAACGAGGTGATAGCACGCGTATA	3.7	4.4	2.02	1.22	2.44	3.94	0.307	5.09	1.19	4.04
TCTTGTAGATCAGCAGGTTAAGCAAGCTGGCCAA	1.37	0.191	-0.396	0.0188	-0.763	0.022	-0.446	0.058	-1.03	0.0308
TCTGCTAGGGCAACGATGGTCAGCTAATCTGCTA	2.18	1.59	-0.859	-1.01	-1.1	-0.375	-0.975	-0.218	-0.818	1.58
CGTCCAAGGTCAAGGTCAGTAAAAGAGACTCGAA	3.53	4.49	0.553	0.71	4.59	4.72	1.84	5	3.01	5.53
GGAACGAGTGCAAAGTTGATAGCATCTGTCGACG	-0.204	0.102	-0.12	0.22	-0.16	0.715	0.211	0.728	-0.6	0.396
ATCGAAAGGTCGAGGTGAGTATTGAGAAAGGGAA	0.628	2.34	0.498	0.451	1.67	2.33	0.428	3.07	0.977	4.15
CCTTACGGGTCACTGAAAGGTTATAGCATTTGGA	2.95	4.1	1	1.09	3.7	5.03	0.223	6.33	0.617	4.51
ATCGAAAGGTCGAAGGTGAGTATACCCACCCGAA	0.0439	2.38	0.373	0.686	1.04	2.96	-0.372	3.94	0.591	3.82
GCGACTCGGGCATCAGCAGGTTACCATAACTTAA	0.301	-0.204	-0.845	-1.46	-0.774	-0.236	-0.725	0.133	-0.931	0.242
TTACCAAGATGAAAGGTCGTTGATGCACGCCTTG	0.675	1.47	0.794	0.0757	1.13	2.08	0.245	2.24	0.444	1.55

Source: the supplement of paper PMC6555819
